In the library only some 1.8% were active in any assay of this set; here they are far more common.
Ba/F3 V617F tox = reduce viability of Ba/F3 cells dependent on JAK2V617F. inhibition, % at 5.6 µM. 1.1% of 220,000 active. Ba/F3 EpoR-JAK2V617F viability, ATP luminescence. AID 1446;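 active = inhibition above the campaign mean plus 3 SD over all tested compounds, cut at about 24% in these data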;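 also: cytokine-independent growth of Ba/F3 cells driven by EpoR plus mutant JAK2; 0% = DMSO-treated cells and 100% = JAK inhibitor I control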
BaF3 tox = reduces parental Ba/F3 cell viability, JAK2V617F counter-screen; CellTiter-Glo ATP luminescence; inhibition, % at 5.6 µM; 1.1% of 220,000 active;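 active = inhibition above a per-campaign cutoff, the mean inhibition of all tested compounds plus 3 SD, cut at about 27% in these data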;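 also: 0% = DMSO wells and 100% = JAK Inhibitor I control wells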
IEC-6 tox = kills IEC-6 intestinal cells in KLF5 counter-screen; AID 1825; 0.78% of 290,000 active; inhibition, % at 5 µM; IEC-6 cytotoxicity, luminescence viability; in the data active = inhibition above about 22%;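 also: 0% = plate median of test compound wells and 100% = cytotoxic reference compound wells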
APP 5UTR inh = APP translation inhibition; 0.82% of 190,000 active; AID 1285; inhibition, % at 2 µM; SH-SY5Y APP 5'UTR-luciferase reporter, luminescence;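 active = inhibition above a set limit, derived from the sample mean plus 3 SD, cut at about 45% in these data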
KLF5 inhibitor = suppresses KLF5 promoter-driven expression. DLD-1 KLF5 promoter-luciferase reporter, luminescence. 0.23% of 290,000 active. inhibition, % at 5 µM;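 active = inhibition above a per-plate limit of that plate's mean compound inhibition plus 3 SD, cut at about 60% in these data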;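 also: 0% = DMSO wells and 100% = LY294002 at 200 µM; higher means less KLF5 promoter-driven luciferase light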
* = called active by the depositor; x = no result shown.

SMILES	Ba/F3 V617F tox	BaF3 tox	IEC-6 tox	APP 5UTR inh	KLF5 inhibitor
O=C(N/N=C/c1c[nH]c2ccccc12)c1cc(-c2ccc3ccccc3c2)n[nH]1	9	13	2	88*	-122
CN1/C(=C\C=Nc2ccc3ccccc3c2)C(C)(C)c2ccccc21	48*	42*	14	-15	-13
COc1ccc(CCN2CC(C(=O)NCCc3ccccc3C)CCC2=O)cc1 (stereo unspecified)	x	x	-5	x	-24
CCOc1ccccc1CN1CCC(n2nccc2NC(=O)C2CCCC2)CC1	x	x	-2	x	-37
Cc1ccc(NC(=S)N/N=C/c2c(Cl)cccc2Cl)c(C)c1	70*	72*	13	95*	18
CCC(=O)NC1CCN(C(=S)NC)CC1	-6	62*	-12	6	1
CCOC(=O)Cc1nnc(NC(=O)CCc2ccccc2)s1	x	x	-10	x	-45
C[n+]1c2n(c3ccccc31)N=C(c1ccc(Cl)cc1)CS2	78*	67*	-1	-4	-2
O=C(CNC(=O)c1ccc(-c2ccccc2)cc1)OCc1c(F)cccc1Cl	1	5	-8	10	-5
O=C(Nc1ccc(Cl)cc1)Nc1ccc(N2CCCC2)c(S(=O)(=O)Nc2ccccc2Cl)c1	53*	37*	4	4	-25
CCN(CC)c1ccc(/C=N/NC(=O)c2cccc(S(=O)(=O)N3CCOCC3)c2)c(O)c1	0	2	2	60*	13
S=C(Nc1ccccc1)N1CCN(Cc2ccccc2)CC1	5	39*	0	x	10
CCOC(=O)N1CCC(NC(=O)c2ccc3c(c2)sc2nc(-c4ccc(OC)cc4)cn23)CC1	0	27*	2	-1	-2
CC(=O)Nc1sc(NC(=O)c2ccc([N+](=O)[O-])cc2)nc1-c1cccs1	11	46*	8	x	-5
CC1CCC(C(C)C)C(OC(=O)C[n+]2cc(-c3ccc(Cl)cc3)n3c2CCCCC3)C1 (stereo unspecified)	101*	73*	5	-19	21
Fc1ccccc1C1c2cccn2CCN1C(=S)Nc1ccc(Br)cc1 (stereo unspecified)	1	5	3	-8	-5
Cc1onc(-c2ccccc2Cl)c1C(=O)OCN1C(=O)c2ccccc2C1=O	4	95*	6	-1	-30
CSC1=NC(C(Cl)(Cl)Cl)N=C(c2ccc(C)cc2)N1 (stereo unspecified)	83*	64*	58*	71*	53
Cc1cc[n+](-c2ccccc2)c2ccccc12	68*	65*	4	-13	-6
CCc1c(C)c2ccc(OC(C)C(=O)NC(Cc3c[nH]c4ccc(O)cc34)C(=O)O)c(C)c2oc1=O (stereo unspecified)	x	x	-3	x	-12
Cc1sc(NC(=O)c2c(F)cccc2F)nc1-c1ccccc1	x	x	-1	x	-33
COc1ccc(OC)c(S(=O)(=O)Nc2cc(OC)c(Cl)cc2OC)c1	-1	3	-9	7	-18
Nc1ccc2nc3c(c(Cl)c2c1)CCCC3	17	63*	3	x	-26
COc1ccc(CN2CCc3ccccc3C2)c(OC)c1	-2	-4	1	x	-3
CC1(C)C2CCC1(C)C(OCCNCCOC(=O)Nc1ccccc1)C2 (stereo unspecified)	-1	-2	2	x	-11
SMILES	Ba/F3 V617F tox	BaF3 tox	IEC-6 tox	APP 5UTR inh	KLF5 inhibitor
Nc1ccn([C@@H]2O[C@H](CO)[C@@H](O)C2O)c(=O)n1 (stereo partly specified)	75*	72*	93*	x	29
COc1ccc(-c2noc(CCC(=O)NCc3cccnc3)n2)cc1	0	2	-2	-9	-13
O=[N+]([O-])c1ccc(C[n+]2cc(-c3ccccc3)n3c2CCCCC3)cc1	-3	10	0	4	10
COC(=O)c1cc(COc2ccc3ccc(=O)oc3c2)c(C)o1	1	94*	-2	-13	-19
COc1cc(/C=C2/SC(=Nc3ccc(O)cc3)NC2=O)ccc1O	75*	72*	13	x	36
O=C(Nc1cccc(C(F)(F)F)c1)c1ccc2nc(-c3ccco3)c(-c3ccco3)nc2c1	3	49*	-1	-12	1
COc1ccc(-c2nc(NC(=O)CCNC(=O)c3ccco3)sc2C)cc1	-1	28*	-2	12	-15
COc1ccc(-c2cc(C(=O)Nc3ccc(C(N)=O)cc3)c3ccccc3n2)cc1	x	x	-1	x	-93
CCCCCCCC#Cc1ccccc1/C=N/S(=O)c1ccc(C)cc1 (stereo unspecified)	8	38*	-2	19	-20
Nc1nc(Nc2cccc3ccccc23)nc(C2CCCC2=O)n1 (stereo unspecified)	2	3	-2	-6	0
N#Cc1nc(-c2ccco2)oc1NCCCn1ccnc1	0	2	-1	3	-22
CC(C)(C)C(=O)NC(=S)Nc1ccccc1C(=O)Nc1ccccc1	-2	95*	1	17	-22
N#Cc1ccc(N/N=C/c2cn(-c3ccccc3)nc2-c2ccccc2)c([N+](=O)[O-])c1	-1	7	0	75*	-7
Cn1c(-c2ccccc2)c[n+]2c1-c1ccccc1C2	85*	63*	5	-9	-11
O=C1C(Cl)=C(NCCN2CCCCC2)C(=O)c2ccccc21	7	26	42*	95*	10
O=C(N/N=C/c1cc(Cl)ccc1O)c1ccc(Br)cc1	2	7	11	56*	19
CCc1ccc2nc(Nc3nc(COC)cc(=O)[nH]3)nc(C)c2c1	-2	3	3	9	-30
O=C1Nc2ccc(F)cc2C12SCCS2	-1	1	-5	-9	-32
COc1ccc(Nc2c3c(nc4ccccc24)CCC3)cc1	x	x	12	x	0
O=C(NC1CCCCC1)C(=S)N1CCCC1	2	7	-5	10	-14
Cn1c(/C=C/c2ccccc2)nc2ccccc21	2	8	6	-65	-58
COc1ccc(-n2c(-c3ccc(Br)cc3)c[n+]3c2CCCCC3)cc1	76*	64*	18	0	-30
COc1ccc(OCC(=O)N(Cc2sccc2C)C2CCS(=O)(=O)C2)cc1 (stereo unspecified)	x	x	-6	x	-49
C=CCn1c(SCC(=O)c2cccs2)nnc1-c1cccc(OC)c1	-1	6	0	17	-1
O=C(NC1CC1)C1CCN(C2CCN(C(=O)c3c(F)cccc3Cl)CC2)CC1	x	x	9	x	-11
Cc1ccccc1C(=O)NC(CC(C)C)C(=O)Nc1ccc(F)c([N+](=O)[O-])c1 (stereo unspecified)	-4	0	8	1	-9
CCOC(=O)c1nc(N/N=C/c2ccccc2)sc1Br	x	x	-10	x	-87
COc1ccc(-c2nn(-c3ccccc3)cc2/C=N/N=C(N)N)cc1OC	0	1	-4	-4	4
COc1ccc(OC)c(C2=NS(=O)(=O)N(C)C(C(=O)NCc3ccco3)=C2)c1	x	x	-8	x	-1
C/C(=N\NC(=O)c1cc(-c2cccnc2)nc2ccccc12)c1ccc(O)cc1O	-1	5	3	66*	3
